Bioassay records from PubChem BioAssay.
The list is not random: actives were taken first. Their share in the collection is about 10%.
CtBP-E1A inh – qHTS Assay for Inhibitors of the CtBP/E1A Interaction | hit rate 0.49% among 340,000 | activity change, % (no concentration beside the values) | AlphaScreen GST-E1A/His-CtBP binding, 1536-well; hits give low values; in the data active = activity change below about -65%; inconclusive = mostly about -30% to -63%; note: % is set by controls: 0 for no effect and ±100 for the full control effect
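In 5 uL wells, 23 nL compound meets equimolar GST-E1A and His-CtBP (5X stock 125 nM each) for 2 h, 37 °C. Beads (5X, 50 ug/mL) then 1 h, 37 °C, dark.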
HP1b binding inh – HTS for Inhibitors of HP1-beta Chromodomain Interactions with Methylated Histone Tails. hit rate 0.56% among 390,000. Potency, µM (highest dose often 114 µM), for inactives: at the highest dose activity change, negative = inhibition, hits mostly inhibitors. Chromobox protein homolog 1 (Homo sapiens), P83916. AlphaScreen HP1-beta / biotin-H3K9me3 peptide binding; note: potency is the fitted concentration of half-maximal effect; nearly all actives have a fitted effect of over 70% in size
Target sequence (P83916 whole entry, looked up): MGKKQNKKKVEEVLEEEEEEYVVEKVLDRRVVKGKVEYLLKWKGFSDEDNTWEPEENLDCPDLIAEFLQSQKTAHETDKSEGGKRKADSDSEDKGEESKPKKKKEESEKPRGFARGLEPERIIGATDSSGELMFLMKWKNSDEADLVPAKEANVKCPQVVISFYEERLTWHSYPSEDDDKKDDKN
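HP1-beta protein (50 nM final) preincubated 30 min at room temperature with biotinylated H3(1-18)K9me3 peptide (50 nM) in PBS pH 7.4, 0.01% Tween-20, then compound added for 30 min. AlphaScreen streptavidin donor/nickel chelate acceptor beads (10 ug/mL final), 30 min dark, luminescence read.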
JMJD2A Tudor – qHTS Assay for Inhibitors of JMJD2A-Tudor Domain | Potency, µM (highest dose often 114 µM), without a hit: at the top dose activity change, negative = inhibition, most hits filed as inhibitors | AlphaScreen JMJD2A-Tudor / H3K4me3 peptide binding | hit rate 4.4% among 390,000 | Lysine-specific demethylase 4A (Homo sapiens), O75164 | AID 504339, 2011; note: potency is the fitted concentration of half-maximal effect; % is set by controls: 0 for no effect and ±100 for the full control effect; nearly all actives have a fitted effect of over 50% in size
Six1-Eya2 inh – qHTS Assay for Inhibitors of the Six1/Eya2 Interaction; Homeobox protein SIX1 (Homo sapiens) + Protein phosphatase EYA2 (Homo sapiens), …; AlphaScreen GST-Six1/His-Eya2 binding, biochemical; hits give low values; activity change, % (no concentration beside the values); hit rate 0.56% among 360,000; in the data active = activity change below about -65%; inconclusive = mostly about -30% to -63%; note: % is set by controls: 0 for no effect and ±100 for the full control effect
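Six1/Eya2 binding was read as AlphaScreen signal after compounds were pinned into GST-Six1 plus His-tagged Eya2 (5X stock 250/500 nM) in pH 8.0 Tris/NaCl/TCEP buffer, beads added, then incubated 1 h, 37 C, dark.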
BAZ2B block – qHTS Assay for Inhibitors of BAZ2B. Potency, µM (highest dose often 114 µM), inactives show at the top dose activity change, negative = inhibition, hits mostly inhibitors. AlphaScreen BAZ2B-H3K14Ac peptide displacement. Bromodomain adjacent to zinc finger domain protein 2B (Homo sapiens), Q9UIF8. hit rate 4.4% among 360,000; note: potency is the fitted concentration of half-maximal effect; % is set by controls: 0 for no effect and ±100 for the full control effect; nearly all actives have a fitted effect of over 60% in size
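AlphaScreen displacement of biotin-H3(5-23)K14Ac peptide (50 nM final) from BAZ2B (50 nM final) in PBS pH 7.4, 0.01% Tween-20; complex preformed 30 min RT, then compounds (top 110 uM) 30 min RT, beads 20 min dark.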
G9a inh – qHTS Assay for Inhibitors of Histone Lysine Methyltransferase G9a. Histone-lysine N-methyltransferase EHMT2 (Homo sapiens), Q96KQ7. G9a H3K9 monomethylation, AlphaScreen, 2 h. Potency, µM (top dose mostly 102 µM), for inactives: at the highest dose activity, negative = inhibition, most hits filed as inhibitors. hit rate 8.8% among 350,000; note: potency is the fitted concentration of half-maximal effect; % is set by controls: 0 for no effect and ±100 for the full control effect; nearly all actives have a fitted effect of over 75% in size
Target sequence (Q96KQ7 913-1193 limits assumed): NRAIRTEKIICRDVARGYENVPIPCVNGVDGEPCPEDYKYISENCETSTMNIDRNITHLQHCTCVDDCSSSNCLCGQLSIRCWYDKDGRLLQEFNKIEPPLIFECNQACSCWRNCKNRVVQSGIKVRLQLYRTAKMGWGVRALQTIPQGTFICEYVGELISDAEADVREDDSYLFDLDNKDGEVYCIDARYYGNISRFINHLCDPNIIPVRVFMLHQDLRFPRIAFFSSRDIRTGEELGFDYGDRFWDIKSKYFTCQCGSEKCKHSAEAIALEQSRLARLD
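Quantitative HTS format: methyltransferase activity on a biotin-tagged H3K9 peptide is measured by AlphaScreen, using a rabbit anti-monomethyl-H3K9 antibody with streptavidin donor and anti-IgG acceptor beads. Final levels are 20 nM enzyme, 500 nM peptide, 20 uM SAM; 2 h RT.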
An asterisk follows results filed as active; ? = inconclusive; nt = not tested or not shown; [ ] = dose if it differs, or a comment. Unless noted, calls come from the whole dose curve; as a rule, active = well fitted inhibition curve with a large enough effect; inconclusive = small, poorly fitted or top-dose-only effect; inactive = no such curve, though single readings can be large or run the other way.

SMILES	CtBP-E1A inh	HP1b binding inh	JMJD2A Tudor	Six1-Eya2 inh	BAZ2B block	G9a inh
CC/C(=N\NC(=O)Cc1ccc(Br)cc1)c1cccs1	3.1	56.8%	-12.5%	-0.6	-15.4%	56.2µM*
Cn1c(NC(=O)c2ccccc2F)cc(=O)n(C)c1=O	-1.7	36.1%	-9.0%	1.6	-29.9%	56.2µM*
O=C(Nc1cccc(-c2nn3c(=O)cc(N4CCNCC4)nc3s2)c1)c1ccncc1	nt	nt	-27.2%	nt	nt	nt
C[C@]1(OC(=O)/C=C\c2ccccc2)C[C@@H](O)[C@@]2(O)C=CO[C@@H](O[C@H]3O[C@@H](CO)[C@@H](O)[C@@H](O)[C@@H]3O)[C@H]21	nt	nt	nt	nt	nt	19.8%[21.5 µM]
OC(c1cccc(Cl)c1)c1nccc2ccccc12 (centres undefined)	3.5	39.1%	-29.9%	2.9	-31.3%	39.8µM*
COc1ccc(OC)c(C(=O)c2c(C)oc3cc([N+](=O)[O-])c(O)c([N+](=O)[O-])c23)c1	-10.7	-24.4%	-34.8%	-7.3	?	?
CN1CC=C2C(C#N)=C(N)C(C#N)(C#N)[C@H](c3ccoc3)[C@H]2C1	?	32.9%	-4.7%[57.1 µM]	?	-10.8%	39.8µM*
CN(C)/C=N/C(=S)Nc1ccccc1Cl	0.0	16.2%	-10.4%	4.1	13.0%	?
CCn1c(C)cc(/C=C2\NC(=O)N(Cc3ccc(Cl)cc3)C2=O)c1C	-13.5	-16.6%	-32.1%	-17.1	-9.9%	-0.4%
Cc1nn(C)c(C)c1CN(C)C(=O)C1CCC(=O)N(C2CCCCCC2)C1 (centres undefined)	0.6	17.5%	-2.1%	11.8	10.8%	nt
Cc1nn(C)c(C)c1N=Cc1c(O)ccc2ccccc12	-12.4	2.4%	-34.6%	-11.1	-3.8%	?
COc1ccc(OC)c(CCNC(=O)c2ccc3c(=O)[nH]c4c(C(=O)NC(C)C)sc(=S)n4c3c2)c1	nt	?	56.2µM*	-9.2	39.8µM*	nt
O=C(CSc1nc2ccccc2c(=O)n1-c1ccccc1)N1CCCC1	-4.6	32.4%	-2.4%	0.6	-15.4%	50.1µM*
c1ccc2c(N3CCCCC3)nc(N3CCCC3)nc2c1	12.3	53.6%	12.8%	22.3	12.0%	-6.3%[12.7 µM]
O=C(CCn1c(=O)[nH]c2ccccc2c1=O)NCCSCc1ccccc1	0.3	27.4%	-3.0%	-6.0	14.3%	5.5%
Cc1cc(C(=O)N/N=C/c2cc(Br)c(Br)o2)n[nH]1	-24.5	-1.9%	?	-22.8	-26.4%	10µM*
O=C(O)C1CCC1C(=O)Nc1nc(-c2ccc(Cl)s2)cs1 (centres undefined)	3.8	23.5%	-16.1%	1.7	-0.2%	?
COC(=O)c1cn(NC(=O)Cc2ccccc2Br)c(=O)c2ccccc12	0.6	24.9%	-10.9%	-8.9	-13.4%	-2.3%
CCCCCC/C=N/Nc1nnc(Cc2ccc(OC)c(OC)c2)c(=O)[nH]1	?	23.2%	0.891µM*	-73.9*	7.08µM*	11.7%
CN(c1cccc(NC(=O)COc2ccc(Cl)cc2Cl)c1)S(C)(=O)=O	7.5	34.5%	-14.6%	0.0	-2.6%	-2.7%[59 µM]
Cn1c(CSCc2ccc(Cl)cc2)n[nH]c1=S	-17.7	5.7%	?	-8.0	-21.7%	10µM*
CCCCN(C(C)=O)c1c(CC)nc2ccc(C(=O)NCCOc3ccc(OC)cc3)cn12	-1.5	nt	nt	0.1	nt	nt
COc1cccc(N2CCN(C(=O)C3CCN(S(=O)(=O)c4c(C)noc4C)CC3)CC2)c1	nt	50.2%	-17.1%	nt	-3.6%	5.8%[59 µM]
CC1=CC(C)C2(COC(c3ccc[n+](C)c3)OC2)C(C)C1 (centres undefined)	nt	-5.2%	22.4µM*	3.6	-36.0%	?
CCN(CC)c1ccc(/C=N/N2CCN(Cc3ccc(C)cc3)CC2)c(O)c1	-2.5	?	?	-5.5	-12.2%	-49.5%[12.7 µM]
